# Source: PubChem BioAssay AID743025 (Vanderbilt Specialized Chemistry Center, 2013)
# Values without a mark were called inactive. Calls of active or inactive are those of the source.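 The calls were made as follows: active = IC50 below 10 µM at human M5 in a calcium flux test, acting as a negative modulator; inactive = the rest.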
# Molecular target: Muscarinic acetylcholine receptor M5 (Homo sapiens) (UniProt P08912)
# Assay: M5 muscarinic receptor negative allosteric modulators, cell-based, single concentration, human M5 (AID 743025)
# Conditions: CHO-K1 hM5, ACh EC80 calcium flux, Fluo-4; at 10 µM; stronger effect = lower value
# Chain of Muscarinic acetylcholine receptor M5 (Homo sapiens) (P08912 whole entry, looked up): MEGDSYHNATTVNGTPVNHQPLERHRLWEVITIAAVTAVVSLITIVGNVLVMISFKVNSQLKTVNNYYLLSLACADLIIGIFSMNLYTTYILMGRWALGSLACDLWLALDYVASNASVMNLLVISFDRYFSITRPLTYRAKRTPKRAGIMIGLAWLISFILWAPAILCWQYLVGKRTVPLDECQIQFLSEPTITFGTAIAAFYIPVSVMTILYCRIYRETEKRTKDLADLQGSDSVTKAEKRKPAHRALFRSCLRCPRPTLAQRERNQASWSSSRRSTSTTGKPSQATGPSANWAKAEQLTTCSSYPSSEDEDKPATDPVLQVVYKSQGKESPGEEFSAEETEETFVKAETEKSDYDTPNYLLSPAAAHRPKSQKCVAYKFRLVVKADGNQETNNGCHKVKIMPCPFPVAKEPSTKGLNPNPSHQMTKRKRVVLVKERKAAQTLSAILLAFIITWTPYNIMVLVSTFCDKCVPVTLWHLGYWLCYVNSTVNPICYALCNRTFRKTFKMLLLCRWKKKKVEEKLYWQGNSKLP
row,SMILES,activity remaining
1,O=C(c1ccc(OC(F)(F)F)cc1)N1CCN2C(=O)c3ccccc3C12c1ccc(F)cc1 (centres undefined),69.4%
2,O=C(c1ccc(OC(F)(F)F)cc1)N1CCCN2C(=O)c3ccccc3C12c1ccc(Cl)cc1 (centres undefined),76.4%
3,O=C(c1ccc(Oc2ccccc2)cc1)N1CCN2C(=O)c3ccccc3C12c1ccccc1 (centres undefined),75.1%
4,CN(C)c1ccc(C(=O)N2CCN3C(=O)c4ccccc4C23c2ccccc2)cc1 (centres undefined),88%
5,O=C(c1ccc(SC(F)(F)F)cc1)N1CCCN2C(=O)c3ccccc3C12c1ccc(Cl)cc1 (centres undefined),78.5%
6,O=C(c1ccc(F)cc1)N1CCCN2C(=O)c3ccccc3C12c1ccc(Cl)cc1 (centres undefined),76%
7,O=C(c1ccccc1)N1CCN(C(=O)c2ccccc2)C1c1ccccc1,85.3%
8,Cc1ccc(C23c4ccccc4C(=O)N2CCN3C(=O)c2ccc(F)cc2)cc1 (centres undefined),14.1% (active)
9,O=C(Nc1ccc(Cl)cc1)N1CCN2C(=O)c3ccccc3C12c1ccccc1 (centres undefined),78.2%
10,O=C(c1ccccn1)N1CCN2C(=O)c3ncccc3C12c1ccccc1 (centres undefined),73.7%
11,O=C(c1ccc(Cl)cc1)N1CCN2C(=O)c3ccccc3C12c1ccccc1 (centres undefined),89.9%
12,O=C(c1ccc(C(F)(F)F)cc1)N1CCN2C(=O)c3ccccc3C12c1ccc(F)cc1 (centres undefined),70.2%
13,O=C(c1cccnc1)N1CCN2C(=O)c3ccccc3C12c1ccccc1 (centres undefined),74.8%
14,O=C1c2ccccc2C2(c3ccccc3)N1CCN2C(=S)Nc1cccc(Cl)c1 (centres undefined),93%
